{"source": "PubChem BioAssay AID2546", "about": "(National Center for Advancing Translational Sciences (NCATS), 2010)", "note": "The campaign covered roughly 310,000 compounds. About 11,000 (3.5%) were called active. Where a call stands in place of a potency, no number is given. About 8% were inconclusive and are not listed. The call rests on the fitted dose curve; in most records, active means well fitted inhibition curve with a large enough effect; inconclusive means small, poorly fitted or top-dose-only effect, or effect the other way; inactive means flat fitted curve, though single readings scatter. This excerpt belongs to a sample that is enriched for actives. Potency means the concentration at half of the fitted maximal effect.", "data": [{"assay": "VP16 counterscreen qHTS for inhibitors of ROR gamma transcriptional activity;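 further: Gal4-VP16 expression switched on by copper sulfate through the metallothionein promoter; nearly all actives have a fitted effect of over 50% in size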", "conditions": "Drosophila S2 Gal4-VP16 UAS-luciferase, luminescence, 20 h; series mostly up to 53.6 µM", "values": [{"smiles": "Cc1ccccc1N1CCN(C2CCCN(C(=O)c3cn4c(C)cccc4n3)C2)CC1", "note": "(configuration not stated)", "Potency": "inactive"}, {"smiles": "O=C(CCCN1C(=O)/C(=C/c2ccccc2)SC1=S)Nc1ccc(O)cc1", "Potency": "2 µM (active)"}, {"smiles": "COc1ccc(-c2cc(=O)oc3cc(OCC(=O)N(C)C4CCS(=O)(=O)C4)ccc23)cc1", "note": "(configuration not stated)", "Potency": "inactive"}, {"smiles": "COc1ccc(-c2nc3c(s2)CCc2onc(-c4ccc(OC)cc4)c2-3)cc1", "Potency": "inactive"}, {"smiles": "COc1ccc(CCN2CC(C(=O)NCCN3CCNC3=O)CCC2=O)cc1", "note": "(configuration not stated)", "Potency": "inactive"}, {"smiles": "O=C(Nc1ccc(C(=O)N2CCCCC2)cc1)c1cccc([N+](=O)[O-])c1", "Potency": "inactive"}, {"smiles": "CCC(=O)Nc1nc2ccccc2n1Cc1ccccc1C", "Potency": "inactive"}, {"smiles": "Cc1cccc(NC(=O)c2nc(S(=O)(=O)Cc3ccccc3)ncc2Cl)c1", "Potency": "4.47 µM (active)"}, {"smiles": "COc1cc(SC)ccc1C(=O)NCCOc1ccccc1Cl", "Potency": "inactive"}, {"smiles": "COc1ccc(CN2CC(C(=O)NCCc3ccc(Cl)cc3)CC2=O)cc1", "note": "(configuration not stated)", "Potency": "inactive"}, {"smiles": "Cc1ccc(-c2nn(-c3ccccc3)cc2/C=N/NC(=O)c2ccc3c(c2)OCO3)cc1", "Potency": "inactive"}, {"smiles": "CCCCNC(=O)c1cn(CC)c2cc(N3CCN(C(=O)c4ccco4)CC3)c(F)cc2c1=O", "Potency": "inactive"}, {"smiles": "CC(C)C(=O)Nc1c2c(nn1-c1ccccc1)CSC2", "Potency": "inactive"}, {"smiles": "CCCCc1cc(=O)oc2c(C)c(OCC(=O)N3CCC(C(N)=O)CC3)ccc12", "Potency": "inactive"}, {"smiles": "Cc1cccc(C(=O)Nc2nnc(Cc3c[nH]c4ccccc34)s2)c1", "Potency": "inactive"}, {"smiles": "O=C(CCCN1C(=O)/C(=C/c2ccco2)SC1=S)Nc1ccccc1", "Potency": "12.6 µM (active)"}, {"smiles": "Cc1onc(-c2ccccc2)c1C(=O)N=C(N)c1ccc(Cl)cc1", "Potency": "inactive"}, {"smiles": "COc1ccc(NS(=O)(=O)c2ccc(NC(=S)NC(=O)CC(C)C)cc2)cc1", "Potency": "inactive"}, {"smiles": "COC(=O)COc1ccc(S(=O)(=O)Nc2ccc(NC(C)=O)cc2)cc1", "Potency": "inactive"}, {"smiles": "Cc1nn(C)c(Cl)c1CN1CCC(Oc2ccc(C(=O)N3CCCC3)cc2)CC1", "Potency": "inactive"}, {"smiles": "O=C(Nc1ccc(Cl)c(Cl)c1)c1ccccc1NC(=O)C1CC=CCC1C(=O)O", "note": "(configuration not stated)", "Potency": "inactive"}, {"smiles": "COc1ccc(C(O)(C2CCCCC2)C(CN2CCCC2)c2ccccc2)cc1", "note": "(configuration not stated)", "Potency": "inactive"}, {"smiles": "CCCCOc1ccc(C(C)(O)CCN2CCOCC2)cc1", "note": "(configuration not stated)", "Potency": "inactive"}, {"smiles": "CC(=O)Oc1ccc(-c2cccc(C(=O)N3CCCCC3)c2)cc1", "Potency": "inactive"}, {"smiles": "O=C(Nc1ccccc1)c1nnsc1S(=O)(=O)c1ccc(Cl)cc1", "Potency": "11.2 µM (active)"}, {"smiles": "CCn1ccnc1CN1CCCC(C(=O)c2ccc3c4c(cccc24)CC3)C1", "note": "(configuration not stated)", "Potency": "4.47 µM (active)"}, {"smiles": "CCN(CC)CC(=O)Nc1sc2c(c1C(=O)c1ccccc1C)CCC2", "Potency": "17.8 µM (active)"}, {"smiles": "CN(C)CCCN(C(=O)c1ccc(S(=O)(=O)N2CCCCCC2)cc1)c1nc2ccc(Br)cc2s1", "Potency": "17.8 µM (active)"}, {"smiles": "Clc1ccc(C(Cn2ccnc2)OCc2ccsc2Cl)c(Cl)c1", "note": "(configuration not stated)", "Potency": "15.8 µM (active)"}, {"smiles": "Cc1cc(O)c(C(=O)/C=C/c2c(F)c(F)c(F)c(F)c2F)c(=O)o1", "Potency": "inactive"}, {"smiles": "COc1cc(NS(=O)(=O)c2ccc(N=Cc3c(C)[nH]n(-c4ccccc4)c3=O)cc2)nc(OC)n1", "Potency": "inactive"}, {"smiles": "COc1cccc(NC(=O)CN(C)C(=O)Cc2ccc(Cl)cc2Cl)c1", "Potency": "inactive"}, {"smiles": "Cc1c2cnn(CC(=O)NCc3ccccn3)c(=O)c2c(C)n1Cc1ccc(Cl)cc1", "Potency": "inactive"}, {"smiles": "CCOc1ccc(S(=O)(=O)N2CCCC(C(=O)N3CCC(C(N)=O)CC3)C2)cc1Cl", "note": "(configuration not stated)", "Potency": "inactive"}, {"smiles": "Cc1ccc(NS(=O)(=O)c2ccc(C(C)(C)C)cc2)cn1", "Potency": "inactive"}, {"smiles": "O=C(CSc1nnc(-c2ccccc2O)o1)NC1CCCCC1", "Potency": "inactive"}, {"smiles": "COc1cccc(OC)c1C(=O)NC(=S)Nc1ccc(N2CCOCC2)c(Cl)c1", "Potency": "inactive"}, {"smiles": "Cc1ccc(/C=N/NC(=O)CNC(=O)COc2ccccc2)o1", "Potency": "inactive"}, {"smiles": "O=C(Oc1ccc(-c2nc(-c3ccccn3)no2)cc1)c1ccccc1", "Potency": "6.31 µM (active)"}, {"smiles": "CCc1ccc(NC(=O)CN2CCC(C(=O)c3ccc(OC)cc3)CC2)cc1", "Potency": "inactive"}, {"smiles": "Cc1cc(C(=O)N/N=C/c2ccccc2[N+](=O)[O-])c(C)o1", "Potency": "inactive"}, {"smiles": "Cc1ccc(SCC(=O)Nc2ncc(C)s2)cc1", "Potency": "inactive"}, {"smiles": "Cc1ccc(Cn2c(NC(=O)c3ccco3)nc3ccccc32)cc1", "Potency": "1.58 µM (active)"}, {"smiles": "C/C(=N\\NC(=S)NCc1ccccc1)c1ccc(Cl)cc1", "Potency": "0.794 µM (active)"}, {"smiles": "Cc1csc(=NC(=O)c2ccccc2)n1CCO", "Potency": "inactive"}, {"smiles": "COc1ccc(CN2C3CCCC2CC(NC(=O)c2cccc(F)c2)C3)cc1", "note": "(configuration not stated)", "Potency": "inactive"}, {"smiles": "COc1ccc(CN2CC(C(=O)NC3CCCCC3)CC2=O)cc1", "note": "(configuration not stated)", "Potency": "inactive"}, {"smiles": "C/C(=N\\NC(N)=S)c1ccncc1", "Potency": "inactive"}, {"smiles": "CC(C)(C)C1CCC(=NNC(=O)c2cc(-c3ccccc3)n[nH]2)CC1", "note": "(configuration not stated)", "Potency": "20 µM (active)"}, {"smiles": "CCCNC(=O)CCc1c(C)nc2c(c(C)nn2-c2ccc(C)cc2)c1C", "Potency": "inactive"}, {"smiles": "COCCCNS(=O)(=O)c1cccc(S(=O)(=O)c2cccc(S(=O)(=O)NCCCOC)c2)c1", "Potency": "inactive"}, {"smiles": "COc1ccccc1-n1c(SCC(=O)Nc2cccc(C(=O)O)c2)nnc1-c1ccccc1O", "Potency": "inactive"}, {"smiles": "O=C(Nc1sc2c(c1C(=O)O)CCC2)c1ccccc1F", "Potency": "inactive"}, {"smiles": "COc1ccc(C2CC(c3ccccc3)Nc3ncnn32)cc1", "note": "(configuration not stated)", "Potency": "inactive"}, {"smiles": "COc1ccc(CCNC(=O)C(=O)NCC2OCCN2S(=O)(=O)c2ccc(OC)c(C)c2)cc1", "note": "(configuration not stated)", "Potency": "inactive"}, {"smiles": "O=c1[nH]c(/C=C\\c2cccc(C(F)(F)F)c2)nc(O)c1[N+](=O)[O-]", "Potency": "inactive"}, {"smiles": "COc1ccc(C(=O)NCCn2nc(C)cc2C)cc1OC1CCN(C(C)=O)CC1", "Potency": "inactive"}, {"smiles": "O=C1/C(=C\\c2ccsc2)NC(=S)N1c1ccccc1", "Potency": "22.4 µM (active)"}, {"smiles": "CCOc1cc(NC(=O)c2ccccn2)c(OCC)cc1NC(=O)c1ccc(OC)cc1", "Potency": "inactive"}, {"smiles": "CCOC(=O)C1=C(c2ccc(OC)cc2)C(=O)c2ccccc2C1=O", "Potency": "4.47 µM (active)"}, {"smiles": "O=C(Nc1ccc(S(=O)(=O)N2CCCCCC2)cc1)c1c(F)cccc1F", "Potency": "inactive"}, {"smiles": "O=C1CCN(CCCc2ccccc2)CCN1CCO", "Potency": "inactive"}, {"smiles": "Cc1cc(N/C=C\\C(=O)c2ccc(Cl)c(Cl)c2)no1", "Potency": "inactive"}, {"smiles": "O=C1c2ccccc2C(=O)N1CCOc1ccc(F)cc1", "Potency": "inactive"}, {"smiles": "C/C(=N\\NC(=O)c1ccccc1F)c1ccccn1", "Potency": "1.12 µM (active)"}, {"smiles": "CN(C)Cc1c(O)ccc2c(=O)c(-c3ccccc3Cl)coc12", "Potency": "inactive"}, {"smiles": "O=S(=O)(NC1CCCCC1N1CCC(O)CC1)c1ccc(Cl)cc1", "note": "(configuration not stated)", "Potency": "inactive"}, {"smiles": "O=C(Nc1ccc(Cl)cn1)Nc1cccs1", "Potency": "14.1 µM (active)"}, {"smiles": "Cc1ccc(-c2cc(C(=O)N/N=C/C=C/c3ccco3)c3ccccc3n2)cc1C", "Potency": "4.47 µM (active)"}, {"smiles": "CCCOc1ccc(Cc2c(Cl)nc(SC)nc2NC)cc1", "Potency": "7.08 µM (active)"}, {"smiles": "CCOC(=O)COn1c(=O)c(-c2ccc(OCC)cc2)[n+]([O-])c2ccccc21", "Potency": "inactive"}, {"smiles": "COc1cc(N=Cc2c(O)c3ccccc3oc2=O)c(OC)cc1Cl", "Potency": "inactive"}, {"smiles": "CC(=O)[C@@]12O[C@@H]1C[C@H]1[C@@H]3CC[C@H]4C[C@@H](O)CC[C@]4(C)[C@H]3CC[C@@]12C", "Potency": "inactive"}, {"smiles": "COc1ccc(/C=N/NS(=O)(=O)c2ccc(NC(C)=O)cc2)cc1", "Potency": "inactive"}, {"smiles": "COC(=O)CN1C(=O)[C@H]2[C@@H](/C=C/c3ccccc3)N3C(=O)CN(CC4CC4)C(=O)[C@@]3(Cc3ccccc3)[C@H]2C1=O", "Potency": "inactive"}, {"smiles": "CCC(C)(C)NC(=O)C(c1ccc(O)cc1)N(Cc1ccco1)C(=O)CCC(=O)Nc1ccccn1", "note": "(configuration not stated)", "Potency": "inactive"}, {"smiles": "Cc1cccc(NC(=S)N2CCCC(c3nc4ccccc4[nH]3)C2)c1", "note": "(configuration not stated)", "activity, negative = inhibition": "5.42% [at 10 µM] (inactive)"}, {"smiles": "COC(=O)C1(CCSC)NC(c2ccc(OC)cc2OC)C2C(=O)N(c3cccc(C(C)=O)c3)C(=O)C21", "note": "(configuration not stated)", "Potency": "inactive"}, {"smiles": "CCCCNC(=S)N/N=C1\\CCCCc2ccccc21", "Potency": "4.47 µM (active)"}, {"smiles": "Cc1cc2oc(=O)cc(CN(C)Cc3ccc(OC(F)F)cc3)c2cc1Cl", "Potency": "inactive"}, {"smiles": "CN(Cc1ccc(F)cc1Cl)S(=O)(=O)c1cccs1", "Potency": "inactive"}, {"smiles": "CC(=O)N1c2ccc(S(=O)(=O)N3CCC(C(=O)NCc4ccc(F)cc4)CC3)cc2CC1C", "note": "(configuration not stated)", "Potency": "inactive"}, {"smiles": "O=C(CN1C(=O)C2C3CCC(C3)C2C1=O)Oc1ccc2ccccc2c1", "note": "(configuration not stated)", "Potency": "inactive"}, {"smiles": "Cc1ccc(C(=O)Nc2nnc(C3=COCCO3)o2)cc1C", "Potency": "0.282 µM (active)"}, {"smiles": "Cc1onc(-c2ccccc2)c1C(=O)N1CCN(S(=O)(=O)c2ccccc2C(F)(F)F)CC1", "Potency": "inactive"}, {"smiles": "CC(=O)Nc1ccc(S(=O)(=O)N2N=NC3C2C2CC4C3(CN(C(=O)OC(C)(C)C)S4(=O)=O)O2)cc1", "note": "(configuration not stated)", "Potency": "inactive"}, {"smiles": "COc1ccc(Cl)cc1CSc1ncn[nH]1", "Potency": "inactive"}, {"smiles": "NS(=O)(=O)c1ccc(N=Nc2c(O)[nH]c3ccc(Br)cc23)cc1", "Potency": "inactive"}, {"smiles": "CC(=O)Cc1nsc(NC(=O)c2ccc(COc3ccc(C)cc3)o2)n1", "Potency": "inactive"}, {"smiles": "CC1CCN(Cc2nc(-c3ccc(Cl)cc3)no2)CC1", "Potency": "inactive"}, {"smiles": "CCSc1ncc(Cl)c(C(=O)Nc2cc(C)ccc2C)n1", "Potency": "inactive"}, {"smiles": "O=C1CN(C(=O)c2cc(F)cc(F)c2)c2ccccc2N1", "Potency": "inactive"}, {"smiles": "O=c1c2cc([N+](=O)[O-])ccc2nc2n1CCC2", "Potency": "inactive"}, {"smiles": "Cc1cc(Cl)c(S(=O)(=O)NCc2cccnc2)cc1OCC(N)=O", "Potency": "inactive"}, {"smiles": "C=CCn1c(SCc2csc(C)n2)nc2scc(-c3ccc(C)o3)c2c1=O", "Potency": "inactive"}, {"smiles": "Cc1[nH]n(-c2ccccc2)c(=O)c1N=Nc1ccccc1C(=O)N1CCCCC1", "Potency": "inactive"}, {"smiles": "CC(=O)c1ccc(NC(=O)c2sc3nc4n(c(=O)c3c2C)CCCCC4)cc1", "Potency": "inactive"}, {"smiles": "CSc1ccc(CNCCN2CCOCC2)cc1", "Potency": "inactive"}, {"smiles": "COc1cccc(C(=O)NNC(=O)c2cccc(F)c2)c1", "Potency": "inactive"}, {"smiles": "COc1ccccc1N1CCN(C(=O)c2cc(=O)c3cc(C)cc(C)c3o2)CC1", "Potency": "inactive"}, {"smiles": "O=C(COc1ccc(Br)cc1F)NC1CCN(Cc2ccccc2)CC1", "Potency": "inactive"}, {"smiles": "CCOC(=O)c1ccc(NC2Nc3cc(C)nn3S2)cc1", "note": "(configuration not stated)", "Potency": "inactive"}]}]}
